Among the test systems are HCT-15 colon; HT29 colon; SNB-75 CNS; U251 CNS; UACC-62 melanoma; LOX IMVI melanoma; SK-MEL-28 melanoma; SN12C renal; UO-31 renal; ACHN renal; CAKI-1 renal; A498 renal; CCRF-CEM leukemia; MOLT-4 leukemia; PC-3 prostate; SK-MEL-2 melanoma; EKVX NSCLC; TK-10 renal; SK-MEL-5 melanoma; SNB-19 CNS.
Experiment in all cases: NCI-60 one-dose screen, 48 h (100 = growth as untreated, 0 = no growth, -100 = all killed)
Holding throughout (conditions): 10 µM unless noted

This is part of a sample that, as a whole, favours compounds with a hit. Of some 83,000 tested, about 20% had one in any assay.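 Growth was measured after 48 h exposure to one concentration of compound in 96-well plates. Values under 10 count as active.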 Values without a mark were called inactive. Activity calls are given as the source filed them.

This is an account of results in PubChem BioAssay (NCI).

In the case of `O=c1nc(NO)[nH]c(=O)n1Cc1ccccc1`, the growth was 101% with HCT-15 colon; 103% in the assay on HT29 colon; 92.8% with SNB-75 CNS; 99.7% with U251 CNS; 105% in the assay with UACC-62 melanoma; 103% in the assay with LOX IMVI melanoma. For the same molecule, the growth in the assay on SK-MEL-28 melanoma is 107%; in the assay with SN12C renal, 113%; in the assay on UO-31 renal it was 90.3%; in the assay with ACHN renal, 101%; in the assay with CAKI-1 renal it was 93.1%; with A498 renal, 100%. Also, the growth is 108% with CCRF-CEM leukemia and 109% in the assay with MOLT-4 leukemia.
`Cc1nc2nc(C(F)(F)F)[nH]c2nc1C`: the growth is 111% in the assay on HCT-15 colon; 107% in the assay with HT29 colon; 85.1% in the assay with SNB-75 CNS; 102% with U251 CNS; 104% with PC-3 prostate; 102% in the assay on UACC-62 melanoma. For the same molecule, the growth was 98.6% with LOX IMVI melanoma; 102% in the assay on SK-MEL-28 melanoma; 115% in the assay with SK-MEL-2 melanoma; 89.5% with EKVX NSCLC; 95.4% in the assay on SN12C renal; 101% in the assay with UO-31 renal. Besides, the growth with TK-10 renal was 104%; in the assay on ACHN renal, 110%; in the assay on CAKI-1 renal, 98.3%; with A498 renal, 98.7%; in the assay with MOLT-4 leukemia it was 113%.
For `CCOC(=O)C1=C(C)N2C(=NC3=C(CCCC/C3=C\c3ccccc3)C2c2ccccc2)S1` (centres undefined), the growth with HCT-15 colon is 96.9%; with HT29 colon it was 84.4%; in the assay with SNB-75 CNS it was 96.9%; with U251 CNS, 98.3%; with PC-3 prostate, 87.6%; with UACC-62 melanoma, 85.5%. The growth in the assay with LOX IMVI melanoma was 100%; in the assay with SK-MEL-28 melanoma it was 98%; in the assay on UO-31 renal, 91%; in the assay with ACHN renal it was 102%; in the assay with CAKI-1 renal, 90.2%; with A498 renal, 92.3%. Besides, the growth in the assay on CCRF-CEM leukemia was 98.3%; with MOLT-4 leukemia, 96.4%.
With `Nc1ccccc1-c1n[nH]c(=O)[nH]c1=O`, the growth was 104% in the assay on HCT-15 colon; 106% with HT29 colon; 89.5% with SNB-75 CNS; 94.2% in the assay with U251 CNS; 96.9% in the assay on PC-3 prostate; 89% in the assay with UACC-62 melanoma. Further, the growth with LOX IMVI melanoma is 97.8%; in the assay with SK-MEL-28 melanoma, 103%; with SN12C renal it was 97.7%; in the assay on UO-31 renal, 86.8%; with ACHN renal, 104%; in the assay with CAKI-1 renal, 87.5%. In addition, the results for the growth in the assay with A498 renal and in the assay with MOLT-4 leukemia were 107% and 106%, respectively.
Consider `FC(F)(F)c1cc(CNc2nc(Cl)ncc2Br)cc(C(F)(F)F)c1`, for which the growth in the assay on HCT-15 colon was 79.7%; in the assay with HT29 colon, 98.4%; in the assay on SNB-75 CNS, 66.6%; with PC-3 prostate, 80.2%; in the assay with SK-MEL-5 melanoma, 95.4%; in the assay with UACC-62 melanoma, 77.2%. In addition, the growth in the assay with LOX IMVI melanoma is 98.4%; in the assay on SK-MEL-28 melanoma, 94%; in the assay with SK-MEL-2 melanoma it was 83.6%; with SN12C renal, 89.3%; in the assay on UO-31 renal, 67.1%; in the assay on TK-10 renal it was 94%. Also, the growth with ACHN renal was 94.5%; in the assay with CAKI-1 renal, 76.5%; with A498 renal, 80.2%; in the assay with CCRF-CEM leukemia, 81.4%; in the assay on MOLT-4 leukemia it was 82.4%.
For the molecule `COc1ccc(C(=O)C2=CC(=O)C(=O)C2)cc1OC`, the growth in the assay on HCT-15 colon was 96.2%; in the assay with HT29 colon, 98.1%; in the assay with SNB-75 CNS, 90.8%; in the assay on PC-3 prostate, 94.5%; in the assay on SK-MEL-5 melanoma, 103%; with LOX IMVI melanoma it was 101%. The growth was 112% in the assay on SK-MEL-28 melanoma; 101% in the assay on SK-MEL-2 melanoma; 109% in the assay with SN12C renal; 91.5% with UO-31 renal; 98.7% in the assay with TK-10 renal; 103% with ACHN renal. In addition, the growth was 97.4% with CAKI-1 renal, 94.3% with A498 renal, 95.3% in the assay on CCRF-CEM leukemia and 101% in the assay with MOLT-4 leukemia.
For the molecule `COc1ccc(OC2=C(C#N)C(=N)N3c4ccccc4Sc4ccccc4C3N2)cc1` (centres undefined), the growth in the assay on HCT-15 colon is 105%; in the assay on HT29 colon, 119%; in the assay with SNB-75 CNS, 69%; in the assay with U251 CNS, 105%; in the assay on UACC-62 melanoma it was 69.6%; in the assay on LOX IMVI melanoma, 87.4%. In addition, the growth with SK-MEL-28 melanoma was 76.4%; in the assay on SK-MEL-2 melanoma it was 130%; in the assay with SN12C renal, 94.3%; in the assay on UO-31 renal, 59.5%; with TK-10 renal, 120%; in the assay with ACHN renal it was 83.3%. Also, the growth with MOLT-4 leukemia was 139%.
For the molecule `Cc1ccc(N(CSc2ccc(Cl)cc2)CSc2ccc(Cl)cc2)cc1`, the growth is 67.2% with HCT-15 colon; 74.7% in the assay on HT29 colon; 78.6% in the assay on SNB-19 CNS; 47.8% with U251 CNS; 10.8% with PC-3 prostate; 65.5% in the assay on SK-MEL-5 melanoma. Moreover, the growth was 60% in the assay on UACC-62 melanoma; -10.1% (active) in the assay on LOX IMVI melanoma; 102% with SK-MEL-28 melanoma; 86.2% in the assay on SK-MEL-2 melanoma; 17.4% in the assay with EKVX NSCLC; 30.3% in the assay on SN12C renal. Also, the growth in the assay on UO-31 renal is 22.1%; with TK-10 renal, 92.2%; in the assay with ACHN renal it was 66.6%; with CAKI-1 renal, 28.8%; with A498 renal, -22.4% (active); in the assay on CCRF-CEM leukemia it was -7.51% (active). The growth in the assay on MOLT-4 leukemia is -16.3% (active).
